# From the supplement of paper PMC10503962
# Test system: Trichuris muris adult worms
# Assay: mean motility score (Paragon pixel variance) of adult worms (arbitrary units); higher = more motile worms, i.e. less anthelmintic effect; extreme values may be limits of the assay
# Settings: 100 µM; 24 h
# Description: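 Primary ex vivo screen of 409 approved drugs against adult Trichuris muris worms: one worm per well in RPMI-1640 with penicillin/streptomycin, 100 µM drug in 1% DMSO, 37 °C, 5% CO2 for 24 h. Motility was recorded with INVAPP (200-frame movies) and scored with the Paragon pixel-variance algorithm. Values are means of triplicate wells run on three occasions; levamisole was the positive control and DMSO the negative control.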
row,SMILES,mean motility score
1,CN(C)C(=O)Oc1ccc[n+](C)c1.[I-] [pyridostigmine iodide],2610
2,CCOP(=O)(OCC)Oc1ccc([N+](=O)[O-])cc1 [paraoxon],0
3,C=CCN1CC[C@]23c4c5ccc(O)c4O[C@H]2C(=O)CC[C@@]3(O)[C@H]1C5.Cl [naloxone hydrochloride],3870
4,COc1cc([C@@H]2c3cc4c(cc3[C@H](O)[C@H]3COC(=O)[C@H]23)OCO4)cc(OC)c1OC [podofilox],3650
5,CN(C)C(=O)Oc1cc(OC(=O)N(C)C)cc(C(O)CNC(C)(C)C)c1.Cl (centres undefined) [bambuterol hydrochloride],1410
6,C#C[C@]1(O)CC[C@H]2[C@@H]3CCC4=CC(=O)CC[C@]4(C)[C@H]3CC[C@@]21C [ethisterone],1590
7,CC[C@@H](CO)NC(=O)[C@@H]1C=C2c3cccc4[nH]cc(c34)C[C@H]2N(C)C1.O=C(O)/C=C\C(=O)O [methylergonovine maleate],2650
8,Cl.O=C(CCCN1CCC(n2c(=O)[nH]c3ccccc32)CC1)c1ccc(F)cc1 [benperidol hydrochloride],3960
9,CC(C)C[C@H]1C(=O)N2CCC[C@H]2[C@]2(O)O[C@](NC(=O)C3C=C4c5cccc6[nH]c(Br)c(c56)C[C@H]4N(C)C3)(C(C)C)C(=O)N12.CS(=O)(=O)O (some centres undefined) [bromocriptine methanesulfonate],2300
10,C#CCN(C)[C@H](C)Cc1ccccc1.Cl [selegiline hydrochloride],2950
11,C[C@H](N)[C@H](O)c1ccc(O)c(O)c1 [levonordefrin],2110
12,COc1ccc(CCN2CCC(Nc3nc4ccccc4n3Cc3ccc(F)cc3)CC2)cc1 [astemizole],0
13,COc1cc2c(c(OC)c1OC)-c1ccc(OC)c(=O)cc1[C@@H](NC(C)=O)CC2 [colchicine],1420
14,CC[C@H]1[C@H]2CC3[C@@H]4N(C)c5ccccc5[C@]45C[C@H]([C@@H]2C5O)N3[C@@H]1O (some centres undefined) [ajmaline],1790
15,COc1ccc(C(CN(C)C)C2(O)CCCCC2)cc1.Cl (centres undefined) [venlafaxine hydrochloride],1570
16,"N[C@@H](Cc1cc(Br)c(O)c(Br)c1)C(=O)O [3,5 dibromotyrosine]",3040
17,CNC(=O)Oc1ccc2c(c1)[C@]1(C)CCN(C)[C@@H]1N2C [physostigmine],3170
18,[O-][n+]1ccccc1S [pyrithione],3120
19,CC(C)N(CCC(C(N)=O)(c1ccccc1)c1ccccn1)C(C)C (centres undefined) [disopyramide],1630
20,CCCN1C[C@H](CSC)C[C@@H]2c3cccc4[nH]cc(c34)C[C@H]21.CS(=O)(=O)O [pergolide mesylate],3150
21,CN1C[C@H](C(=O)N[C@]2(C)O[C@@]3(O)[C@@H]4CCCN4C(=O)[C@H](Cc4ccccc4)N3C2=O)CC2c3cccc4[nH]cc(c34)C[C@H]21.CS(=O)(=O)O (some centres undefined) [dihydroergotamine methanesulfonate],1730
22,C[N+](C)(C)CCCCCCCCCC[N+](C)(C)C.[Br-].[Br-] [decamethonium bromide],2280
23,O=C1CC[C@@]2(O)[C@H]3Cc4ccc(O)c5c4[C@@]2(CCN3CC2CC2)[C@H]1O5 [naltrexone],3530
24,CN(C)C(=O)Oc1cccc([N+](C)(C)C)c1.COS(=O)(=O)[O-] [neostigmine methylsulfate],1600
